Measured values from PubChem BioAssay.
Active and inactive are the calls of the source. Unless noted, how the calls were made is not given here.

Experiments:
[1] = anti-His antibody binders, primary screen, artefact control for SMM control protein annotation, biochemical, small-molecule microarray, 635 nm fluorescence (AID 1128); conditions: anti-His Alexa647 antibody binding, higher = more signal;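 further: score merges feature fluorescence with signal-to-noise for each printed compound spot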
[2] = tested on: Human papillomavirus type 1a E7 protein (residues 1-88); assay: HPV1a E7 small-molecule binders, primary screen, biochemical, small-molecule microarray, residues 1-88, 635 nm (AID 1129); conditions: small-molecule microarray binding, fluorescence 635 nm; higher = more signal
[3] = target: Focal adhesion kinase 1 (Homo sapiens) (UniProt Q05397); assay: small-molecule microarray binders of FAK, primary screen, biochemical, 635/667 nm fluorescence, BSA, DTT (AID 1130); conditions: PTK2 binding, 635 nm fluorescence, higher = more signal;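 further: composite of spot emission at 667 nm and signal to noise over triplicate slides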
[4] = tested on: Fibrinogen (Alexa647-labelled); assay: fibrinogen binders on compound microarrays, profiling panel, artefact control for SMM control-protein annotation, biochemical, small-molecule microarray, 635/667 nm fluorescence (AID 1131); conditions: fibrinogen-A647 binding fluorescence, higher = more signal;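 further: z-score merges 667 nm fluorescence with per-spot signal-to-noise over triplicate slides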
[5] = target: Follistatin (Homo sapiens) (UniProt P19883); assay: follistatin binders on small-molecule microarrays, primary screen, biochemical, small-molecule microarray, 635/667 nm fluorescence (AID 1132); conditions: FST binding, 635 nm fluorescence, higher = more signal
[6] = target: Fibroblast growth factor 2 (Homo sapiens) (UniProt P09038); assay: FGF2 binders on small-molecule microarrays, primary screen, biochemical, small-molecule microarray, 635/667 nm fluorescence (AID 1133); conditions: small-molecule microarray binding, FGF2, fluorescence 635/667; higher = more signal
[7] = mitochondrial membrane potential change in A549 cells, profiling panel, cell-based, JC-1 fluorescence, basal, 24 h, 100 nL (AID 1138); conditions: higher = more signal;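 further: A549 lung adenocarcinoma cells under basal conditions with no added stimulus; test concentration not given here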
Lefty1 = Lefty1 binders on small-molecule microarrays, primary screen, biochemical, small-molecule microarray, 635/667 nm fluorescence (AID 1139); conditions: small-molecule microarray binding, fluorescence 635/667; higher = more signal
[8] = tested on: wheat germ agglutinin (Triticum aestivum), Alexa647-labelled; assay: wheat germ agglutinin binders on compound microarrays, profiling panel, artefact control for SMM control-protein annotation, biochemical, small-molecule microarray, 635/667 nm fluorescence (AID 1140); conditions: WGA-A647 binding, 635 nm fluorescence, higher = more signal;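 further: score merges 667 nm feature emission with signal to noise over triplicate slides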
[9] = target: Luciferin 4-monooxygenase (Photinus pyralis) (UniProt P08659); assay: firefly luciferase enzyme inhibitors, primary screen, biochemical, luminescence, purified enzyme, 2006 set (AID 1141); conditions: SteadyGlo luminescence, 30 min, higher = more signal, called active from +8 up or from −8 down;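 further: cell-free assay with purified firefly luciferase at 100 ng per well in PBS; test concentration not given here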
[10] = tested on: Wnt5a (protein binding on small-molecule microarray); assay: Wnt5a binders on small-molecule microarray, primary screen, biophysical, 635/667 nm fluorescence (AID 1142); conditions: 635 nm fluorescence, higher = more signal;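 further: fluorescence read at 667 nm with signal to noise per printed feature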
[11] = cell viability in Huh7 cells, primary screen, cytotoxicity control for HCV replication inhibitor project, CellTiter-Glo luminescence, basal, 48 h (AID 1143); conditions: Huh7 HCV replicon, higher = more signal, called active from +8 up or from −8 down;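 further: Huh7 hepatoma cells carrying a hepatitis C replication reporter with no stimulus; test concentration not given here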
[12] = P. aeruginosa biofilm formation inhibitors, primary screen, PAO1 strain, BacTiter-Glo luminescence, LB-PBS (AID 1144); conditions: 12 h, higher = more signal
[13] = CREB reporter modulators without forskolin, primary screen, cell-based, PC12, CRE-LacZ reporter, unstimulated (AID 1145); conditions: no forskolin, luminescence, 4.5 h, higher = more signal, called active from +8 up or from −8 down
[14] = CREB reporter modulators under forskolin, primary screen, cell-based, PC12, CRE-LacZ reporter, forskolin-stimulated (AID 1146); conditions: luminescence, 4.5 h, higher = more signal, called active from +8 up or from −8 down;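 further: PC12 cells with 6xCRE LacZ reporter stimulated by forskolin 10 µM; beta-galactosidase reporter signal reflecting CREB driven transcription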
[15] = target: Streptavidin (Streptomyces avidinii) (UniProt P22629); assay: streptavidin binders on small-molecule microarray, primary screen, artefact control for SMM compound annotation, biophysical, 635/667 nm fluorescence (AID 1147); conditions: streptavidin binding, higher = more signal;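 further: signal reflects streptavidin binding to arrayed compounds as a control protein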
[16] = small-molecule binders of probe aInhba, primary screen, biochemical, small-molecule microarray, 635/667 nm fluorescence (AID 1148); conditions: higher = more signal;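 further: score merges 667nm spot fluorescence with signal-to-noise for antibody binding to printed compounds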
Torsin-1A (Homo sapiens) [17] = target: Torsin-1A (Homo sapiens) (UniProt O14656); assay: torsin A binders from cell lysate, primary screen, small-molecule microarray, wild-type, 635/667 nm (AID 1149); conditions: COS7 hTOR1A-WT lysate, 635 nm fluorescence, higher = more signal
Torsin-1A (Homo sapiens) [18] = target: Torsin-1A (Homo sapiens) (UniProt O14656); assay: small-molecule binders of mutant TOR1A in lysate, primary screen, cell lysate, small-molecule microarray, COS7 lysate, 635/667 nm fluorescence (AID 1150); conditions: COS7 hTOR1A mutant lysate, 635 nm fluorescence, higher = more signal;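 further: score pools 667 nm emission and signal to noise measuring lysate protein binding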
[19] = tested on: Sonic hedgehog protein (Shh); assay: small-molecule binders of Shh protein, primary screen, biochemical, small-molecule microarray, 635/667 nm fluorescence (AID 1151); conditions: small-molecule microarray binding, 635 nm fluorescence; higher = more signal;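 further: Shh protein binding to compounds spotted on small-molecule microarray slides; score combines spot fluorescence intensity with signal-to-noise across triplicate slides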

Chain of Follistatin (Homo sapiens) (P19883 whole entry, looked up): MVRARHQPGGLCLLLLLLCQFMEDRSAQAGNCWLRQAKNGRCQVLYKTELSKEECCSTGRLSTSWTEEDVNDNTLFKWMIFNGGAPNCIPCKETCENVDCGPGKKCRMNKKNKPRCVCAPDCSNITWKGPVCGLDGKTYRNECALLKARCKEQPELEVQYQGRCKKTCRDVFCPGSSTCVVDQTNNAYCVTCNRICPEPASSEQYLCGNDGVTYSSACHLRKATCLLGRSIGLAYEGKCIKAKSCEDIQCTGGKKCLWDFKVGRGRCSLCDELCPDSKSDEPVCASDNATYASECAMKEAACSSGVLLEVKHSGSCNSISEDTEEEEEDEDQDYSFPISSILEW
Chain of Focal adhesion kinase 1 (Homo sapiens) (Q05397 whole entry, looked up): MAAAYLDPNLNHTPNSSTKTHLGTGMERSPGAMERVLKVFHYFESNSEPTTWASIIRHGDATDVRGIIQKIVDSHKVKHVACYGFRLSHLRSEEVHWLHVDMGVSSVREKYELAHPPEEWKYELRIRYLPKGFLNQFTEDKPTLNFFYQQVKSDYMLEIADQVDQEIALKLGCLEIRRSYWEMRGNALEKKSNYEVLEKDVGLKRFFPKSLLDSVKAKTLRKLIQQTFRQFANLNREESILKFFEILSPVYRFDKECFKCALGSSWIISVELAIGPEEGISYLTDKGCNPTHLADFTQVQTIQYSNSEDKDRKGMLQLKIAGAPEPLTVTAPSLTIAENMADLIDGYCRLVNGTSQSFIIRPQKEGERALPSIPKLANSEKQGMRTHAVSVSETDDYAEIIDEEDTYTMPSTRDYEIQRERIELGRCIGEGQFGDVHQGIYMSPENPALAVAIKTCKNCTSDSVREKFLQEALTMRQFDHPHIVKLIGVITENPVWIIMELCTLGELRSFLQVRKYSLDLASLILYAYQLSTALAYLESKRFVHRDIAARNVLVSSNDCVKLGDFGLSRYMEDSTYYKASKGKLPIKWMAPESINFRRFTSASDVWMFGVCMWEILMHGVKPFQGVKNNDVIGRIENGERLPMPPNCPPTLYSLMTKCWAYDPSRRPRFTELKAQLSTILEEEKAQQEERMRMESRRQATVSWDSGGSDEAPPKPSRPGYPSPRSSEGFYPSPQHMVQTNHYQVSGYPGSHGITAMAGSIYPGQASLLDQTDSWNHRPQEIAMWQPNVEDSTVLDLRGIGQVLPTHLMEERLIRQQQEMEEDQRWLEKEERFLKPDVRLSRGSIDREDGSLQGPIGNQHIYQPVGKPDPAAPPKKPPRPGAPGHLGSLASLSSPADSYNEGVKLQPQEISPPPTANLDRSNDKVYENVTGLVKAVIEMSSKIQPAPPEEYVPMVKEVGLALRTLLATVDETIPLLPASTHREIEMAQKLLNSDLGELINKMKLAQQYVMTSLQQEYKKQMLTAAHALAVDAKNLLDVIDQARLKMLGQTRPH
Chain of Torsin-1A (Homo sapiens) (O14656 whole entry, looked up): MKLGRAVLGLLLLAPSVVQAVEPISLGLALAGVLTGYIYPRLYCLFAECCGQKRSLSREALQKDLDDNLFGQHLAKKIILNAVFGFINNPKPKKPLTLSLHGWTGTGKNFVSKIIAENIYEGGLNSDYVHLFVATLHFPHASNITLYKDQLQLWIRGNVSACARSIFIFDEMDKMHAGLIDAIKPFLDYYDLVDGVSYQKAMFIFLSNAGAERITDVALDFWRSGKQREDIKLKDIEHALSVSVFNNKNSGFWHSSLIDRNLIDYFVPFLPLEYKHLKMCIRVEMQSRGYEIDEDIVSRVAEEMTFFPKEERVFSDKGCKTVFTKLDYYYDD
Chain of Streptavidin (Streptomyces avidinii) (P22629 whole entry, looked up): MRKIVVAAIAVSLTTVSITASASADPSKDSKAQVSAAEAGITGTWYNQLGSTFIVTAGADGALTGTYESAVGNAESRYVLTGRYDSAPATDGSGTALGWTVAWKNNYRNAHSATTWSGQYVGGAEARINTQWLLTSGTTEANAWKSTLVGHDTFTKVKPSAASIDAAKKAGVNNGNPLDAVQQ
Chain of Luciferin 4-monooxygenase (Photinus pyralis) (P08659 whole entry, looked up): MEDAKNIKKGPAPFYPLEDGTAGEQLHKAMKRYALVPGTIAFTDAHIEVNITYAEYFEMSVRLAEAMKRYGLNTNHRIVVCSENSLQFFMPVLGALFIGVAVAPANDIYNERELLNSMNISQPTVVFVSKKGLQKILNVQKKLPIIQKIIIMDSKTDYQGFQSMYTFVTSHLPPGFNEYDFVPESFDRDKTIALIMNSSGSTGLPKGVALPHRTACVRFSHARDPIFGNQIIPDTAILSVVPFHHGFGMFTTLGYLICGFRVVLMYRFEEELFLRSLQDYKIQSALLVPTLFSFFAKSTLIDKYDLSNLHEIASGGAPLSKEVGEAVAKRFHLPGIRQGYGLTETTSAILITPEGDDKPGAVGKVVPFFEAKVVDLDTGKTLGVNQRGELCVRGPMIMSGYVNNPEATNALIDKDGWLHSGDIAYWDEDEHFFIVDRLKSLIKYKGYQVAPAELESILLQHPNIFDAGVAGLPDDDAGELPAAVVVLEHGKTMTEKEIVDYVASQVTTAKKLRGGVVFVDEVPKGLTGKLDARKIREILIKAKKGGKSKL
Chain of Fibroblast growth factor 2 (Homo sapiens) (P09038 whole entry, looked up): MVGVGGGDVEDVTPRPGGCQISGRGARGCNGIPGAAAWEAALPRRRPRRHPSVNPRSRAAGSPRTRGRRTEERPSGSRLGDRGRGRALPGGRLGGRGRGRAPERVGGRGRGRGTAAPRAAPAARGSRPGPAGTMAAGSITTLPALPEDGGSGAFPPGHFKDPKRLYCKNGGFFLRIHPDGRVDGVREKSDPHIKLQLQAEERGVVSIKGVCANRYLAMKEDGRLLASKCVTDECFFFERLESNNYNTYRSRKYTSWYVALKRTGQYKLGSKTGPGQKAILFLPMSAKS

Row | SMILES | composite z-score [1] | composite z-score [2] | composite z-score [3] | composite z-score [4] | composite z-score [5] | composite z-score [6] | z-score [7] | composite z-score (Lefty1) | composite z-score [8] | z-score [9] | composite z-score [10] | z-score [11] | z-score [12] | z-score [13] | z-score [14] | composite z-score [15] | composite z-score [16] | composite z-score (Torsin-1A (Homo sapiens) [17]) | composite z-score (Torsin-1A (Homo sapiens) [18]) | composite z-score [19]
1 | C=C1C(=O)C=C2CN(C(=O)c3ccccc3)[C@@](Cc3ccc(F)cc3)(C(=O)OC)[C@@H]12 | 1 | 1.18 | 0.69 | 1.03 | 1.25 | -0.234 | -3.17 | -0.384 | 0.872 | -25.6 (active) | 0.272 | -5.23 (inactive) | 1.1 (inactive) | -0.375 (inactive) | -2.15 (inactive) | 1.87 | 0.49 | 0.172 | 0.73 | -0.0536
2 | C=CCNC(=O)[C@@H]1[C@H]2C(=O)O[C@H](c3ccccc3)[C@H](c3ccccc3)N2[C@H](c2ccc(OCCO)cc2)[C@@]12C(=O)Nc1ccc(C#CC3=CCCCC3)cc12 | 1.15 | 1.23 | 1.08 | 0.972 | 1.1 | 0.582 | -1.56 | 1.11 | 0.898 | -0.806 (inactive) | 0.257 | -4.25 (inactive) | -0.188 (inactive) | 0.299 (inactive) | -0.0321 (inactive) | 1.06 | 0.0502 | 0.707 | 0.531 | 1.66
3 | O=C1NC(=O)C2C1C=CC(C(O)C1CCCCC1)N2Nc1ccccn1 (stereo not given) | 0.279 | 0.688 | 0.113 | 0.177 | 0.597 | 0.205 | 0.517 | 0.119 | 0.149 | -0.224 (inactive) | 0.0408 | 1.06 (inactive) | -1.42 (inactive) | 0.433 (inactive) | 1.29 (inactive) | -0.15 | -0.0762 | 0.254 | 0.852 | 0.278
4 | C=C(C)C1CN([C@H](CO)c2ccccc2)C(=O)/C1=C\c1ccccc1 (stereo not given in full) | -0.288 | 0.145 | -0.234 | 0.237 | 0.803 | 1.14 | -1.06 | -0.0605 | 0.726 | 0.264 (inactive) | -0.0623 | -4.75 (inactive) | 1.3 (inactive) | 2.04 (inactive) | -0.391 (inactive) | -0.0971 | -0.0719 | 0.0321 | 0.343 | 0.633
5 | O=C1O[C@H](c2ccccc2)[C@H](c2ccccc2)N2[C@H]1[C@@H](C(=O)N1CCCCCCC1)[C@]1(C(=O)Nc3ccc(C#CCCO)cc31)[C@H]2c1ccc(O)cc1 | 2.12 | 1.32 | 4.55 | 0.967 | 1.56 | 1.71 | 0.889 | 1.85 | 1.68 | 0.628 (inactive) | 2.43 | -1.76 (inactive) | -0.575 (inactive) | -0.438 (inactive) | -1.23 (inactive) | 3.86 | 1.84 | 3.62 | 3.34 | 2.36
